Results from PMC5540273 (PLoS ONE, 2017).

What follows are compounds tested on FGFR1. Conditions: concentration: 1 μM, replicates: in singlicate; n = 1.
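Further: KINOMEscan kinase panel screen.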

Structure (SMILES) | %Inh
CCCCc1nn2ncccc2c1-c1ccnc(Nc2ccc(N3CCN(C)CC3)cc2)n1 [GW684941] | 97.9%
CC(C)c1nc(-c2cccc(NS(=O)(=O)c3c(F)cccc3F)c2F)c(-c2ccnc(Nc3ccc(N4CCOCC4)nc3)n2)s1 [GSK2008607] | 60%
NCCCC(NC(=O)c1cc(Br)c(-c2ccnc3[nH]ccc23)s1)c1ccccc1.O=C(O)C(F)(F)F.O=C(O)C(F)(F)F (centres unmarked) [GSK1287544] | 52%
CN(C)S(=O)(=O)c1cc(-c2ccc3nccc(-c4cccc(S(N)(=O)=O)c4)c3c2)cnc1N [GSK1669921] | 0%

Each compound was assayed on FGFR2. Conditions: concentration: 1 μM, replicates: in singlicate; n = 1.

Structure (SMILES) | %Inh
Nc1ncc(-c2cccnc2)c2scc(-c3ccc4c(c3)CCN4C(=O)Cc3ccccc3)c12 [GSK683281] | 10%
c1ccc(Oc2ccc(Nc3ccnc4cc(-c5ccc(CNCCN6CCOCC6)o5)ccc34)cc2)nc1 [GW567145] | 4%
Cl.Cl.NCC(NCc1ccc(-c2ccnc3[nH]ccc23)s1)c1ccccc1 (centres unmarked) [GSK1321565] | 0%
CCn1c(-c2nonc2N)nc2c(C#CC(C)(C)O)nc(OC[C@H](N)c3ccccc3)cc21 [GSK943949] | 4%
O=C(Nc1cccc(-c2nn3ncccc3c2-c2ccnc(Nc3ccccc3)n2)c1)c1c(F)cccc1F [GSK198271] | 7%
CCS(=O)(=O)c1ccc(OC)c(Nc2nccc(-c3c(-c4cccc(NC(=O)c5c(F)cccc5F)c4)nn4ncccc34)n2)c1 [GSK326180] | 0%
C[C@@H](Oc1cc(-n2cnc3cc(-c4ccnc(NCCS(C)(=O)=O)c4)ccc32)sc1C(N)=O)c1ccccc1Cl [GSK907232] | 88%
Oc1cc(Nc2ccnc3cc(I)ccc23)ccc1F [GW552771] | 0%
Nc1ncc(-c2ccc3nccc(-c4ccncc4)c3c2)cc1S(=O)(=O)N1CCOCC1 [GSK1627798] | 0%
Cl.Cl.NCC(C(=O)Nc1cc(Br)c(-c2ccnc3[nH]ccc23)s1)c1ccccc1 (centres unmarked) [GSK1269851] | 8%
COc1ccc(Nc2nccc(N3CCC(NC(=O)Nc4cccc(OC)c4)C3)n2)cc1 (centres unmarked) [GSK1379742] | 7%
Cc1cccc(NC(=O)Nc2ccc(Oc3ncnc4ccn(C)c34)cc2)c1 | 0%
O=C(Nc1ccccc1F)NC1CCN(c2ccnc(Nc3ccc(F)cc3)n2)CC1 [GSK1379800] | 0%
COc1cccc(C2=C(Nc3ccc(Cl)c(C(=O)O)c3)C(=O)NC2=O)c1 [SB-390769] | 0%
O=c1[nH]cc(-c2ccc(N3CCOCC3)cc2)c2sc(-c3cn[nH]c3)cc12 [GSK2276055] | 0%
COc1ccc(Nc2nccc(NCCNC(=O)c3cc4ccccc4s3)n2)cc1 [GSK1379896] | 0%
O=C(Nc1cccc(-c2nn3ccccc3c2-c2ccnc(Nc3cccc(C(F)(F)F)c3)n2)c1)c1c(F)cccc1F [GSK292658] | 20%
COc1cccc(-c2ccc3c(NC(=O)C4CC4)n[nH]c3n2)c1 [SB-710903] | 0%
Cc1cccc(Nc2nc(N[C@H]3CCNC3)ncc2C(N)=O)c1.Cl [GSK2197149] | 0%

Structure (SMILES) | %Inh
Fc1ccc(-c2ncn(C3CCNCC3)c2-c2ccnc(Oc3ccc(-c4ccccc4)cc3)n2)cc1 [SB-245391] | 0%
O=C(NC1CCN(c2ccnc(Nc3ccc(F)cc3)n2)C1)c1cc2ccccc2s1 (centres unmarked) [GSK1379716] | 3%
COc1cccc(C(=O)Nc2cccc(Oc3ccc4nc(NC(=O)C5CC5)cn4n3)c2)c1 | 88%
Cl.NC(=O)c1cccc(Nc2nccc(Nc3ccc(Oc4c(Cl)cccc4Cl)c(Cl)c3)n2)c1 [GW659009] | 0%
O=C(Nc1n[nH]c2cc(-c3ccoc3)ccc12)C1CC1 [SB-738481] | 0%
Cl.c1ccc(-c2ccc3c(Nc4ccc5[nH]ccc5c4)ccnc3c2)nc1 [GW440138] | 63%
COc1ccc(-c2coc3ccc(-c4nnc(SCc5ccc(OC)c(C(F)(F)F)c5)o4)cc23)cc1 | 17%
COc1cc2c(cc1OCCN1CCNCC1)ncc1c3ccc(C#N)cc3[nH]c21 | 16%
CN(c1ccc(NC(=O)Nc2cc(C(F)(F)F)ccc2F)cc1)c1ccnc(Nc2ccc(S(N)(=O)=O)cc2)n1 [GW809893] | 70%
Cn1cc(-c2ccc3c(c2)CCN3C(=O)Cc2cccc(F)c2)c2c(N)ncnc21 [GSK2603358] | 0%
CN(C)Cc1ccc(-c2ccc3c(Nc4ccc(Oc5ccccn5)cc4)ccnc3c2)o1 [GW567148] | 12%
c1ccc(-c2n[nH]cc2Nc2ccnc3ccccc23)nc1 [GW694077] | 0%
COc1ccc(CNC(=O)NC2CCN(c3ccnc(Nc4ccc(F)cc4)n3)CC2)cc1 [GSK1379788] | 0%
COc1cc(Nc2nccc(-c3c(-c4cccc(NC(=O)c5c(F)cccc5F)c4)nn4ncccc34)n2)cc(OC)c1OC [GSK327238] | 61%
CCCCc1nn2ncccc2c1-c1ccnc(Nc2ccc(N3CCN(C)CC3)cc2)n1 [GW684941] | 96.9%
CC(C)c1nc(-c2cccc(NS(=O)(=O)c3c(F)cccc3F)c2F)c(-c2ccnc(Nc3ccc(N4CCOCC4)nc3)n2)s1 [GSK2008607] | 82%
NCCCC(NC(=O)c1cc(Br)c(-c2ccnc3[nH]ccc23)s1)c1ccccc1.O=C(O)C(F)(F)F.O=C(O)C(F)(F)F (centres unmarked) [GSK1287544] | 16%
CN(C)S(=O)(=O)c1cc(-c2ccc3nccc(-c4cccc(S(N)(=O)=O)c4)c3c2)cnc1N [GSK1669921] | 22%
